Measured values from PubChem BioAssay (EPA / NIEHS).
Inconclusive results are not listed. Some structures have more than one record in an assay (separate samples or runs), and their calls can disagree. Calls of active or inactive are those of the source. The calls were made as follows, unless noted: active = hit-call score of the fitted dose curve at least 0.9, where 1 is the maximum; inconclusive = response in the unintended direction; inactive = score below 0.9.

Columns and labels:
[1] = biological target: Retinoic acid receptor RXR-alpha (Homo sapiens) (UniProt P19793); assay: ATG_RXRa_TRANS: Attagene TRANS-FACTORIAL HepG2 Assay for human Retinoid X Receptor alpha (RXRa) (AID 2283012)
How it was run: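 Cells (HepG2) carried transiently transfected GAL4-responsive reporter units. Following a 24 h chemical incubation, reporter mRNA induction was read via RT-PCR fragment analysis; DMSO served as negative control and baseline.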

[2] = biological target: human Retinoid X Receptor beta (RXRb), RXRB (gene 6257) (UniProt P28702); assay: ATG_RXRb_TRANS: Attagene TRANS-FACTORIAL HepG2 Assay for human Retinoid X Receptor beta (RXRb) (AID 2283013)
How it was run: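 Multiplexed TRANS reporter assay in HepG2; 24 h dosing; reporter mRNA by RT-PCR/CE fluorescence; gain-of-signal relative to DMSO.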

[3] = biological target: human Thyroid Receptor alpha (THRa1), THRA (gene 7067) (UniProt P10827); assay: ATG_THRa1_TRANS: Attagene TRANS-FACTORIAL HepG2 Assay for human Thyroid Receptor alpha (THRa1) (AID 2283014)
How it was run: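 HepG2 cells transiently transfected with multiplexed GAL4-UAS reporter units for exogenous chimeric THRa1-Gal4; reporter mRNA measured 24 h after dosing by RT-PCR, 6-FAM labelling, HpaI digestion and capillary electrophoresis. Gain-of-signal fitted versus DMSO baseline.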

[4] = read-out: E-selectin (Homo sapiens) (UniProt P16581); assay: BSK_3C_Eselectin: BioMAP Diversity Plus: 3C Assay for Eselectin Biomarker Activity (AID 2283015; active = hit-call score of the fitted dose curve at least 0.9, where 1 is the maximum; inactive = score below 0.9;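 as to outcome: cell surface E-selectin protein quantified by ELISA 24 h after dosing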); settings: primary human endothelial cells (HUVEC); actives raise or lower the signal
How it was run: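 Primary human umbilical vein endothelial cells (3C system) were dosed with chemical and cell-surface E-selectin measured by ELISA 24 h later. Bidirectional curve fitting used DMSO as negative control and baseline.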

[5] = read-out: Interleukin-1 alpha (IL1a), IL1A (gene 3552); assay: BSK_BE3C_IL1a: BioMAP Diversity Plus: BE3C Assay for Interleukin-1 alpha (IL1a) Biomarker Activity (AID 2283016; active = hit-call score of the fitted dose curve at least 0.9, where 1 is the maximum; inactive = score below 0.9); settings: primary human bronchial epithelial cells; actives raise or lower the signal
How it was run: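 Cultures of primary human bronchial epithelial cells receive test chemical. After 24 h, IL-1a is quantified by ELISA, while parallel wells are fixed in TCA and SRB-stained for total protein. Changes in either direction are fitted relative to DMSO.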

[6] = read-out: Monocyte Chemoattractant Protein-1 (MCP1), CCL2 (gene 6347); assay: BSK_3C_MCP1: BioMAP Diversity Plus: 3C Assay for Monocyte Chemoattractant Protein-1 (MCP1) Biomarker Activity (AID 2283017; active = hit-call score of the fitted dose curve at least 0.9, where 1 is the maximum; inactive = score below 0.9); settings: primary human endothelial cells (HUVEC); actives raise or lower the signal
How it was run: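 Primary human umbilical vein endothelial cells (3C system) were exposed to test chemical for 24 h, after which MCP-1 was quantified by ELISA. Activity was fitted bidirectionally against DMSO as negative control and baseline.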

[7] = read-out: Monocyte Chemoattractant Protein-1 (MCP1), CCL2 (gene 6347); assay: BSK_4H_MCP1: BioMAP Diversity Plus: 4H Assay for Monocyte Chemoattractant Protein-1 (MCP1) Biomarker Activity (AID 2283018; active = hit-call score of the fitted dose curve at least 0.9, where 1 is the maximum; inactive = score below 0.9); settings: primary human endothelial cells (HUVEC); actives raise or lower the signal
How it was run: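 Readout: MCP-1 ELISA on compound-treated HUVEC, sampled 24 h post-dosing. Baseline and negative control DMSO; bidirectional fit. Overt toxicity checked alongside by sulforhodamine B protein staining at time of biomarker measurement.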

[8] = read-out: Human Leukocyte Antigen - DR isotype (HLADR), HLA-DRA (gene 3122); assay: BSK_3C_HLADR: BioMAP Diversity Plus: 3C Assay for Human Leukocyte Antigen - DR isotype (HLADR) Biomarker Activity (AID 2283019; active = hit-call score of the fitted dose curve at least 0.9, where 1 is the maximum; inactive = score below 0.9;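 as to outcome: ELISA of cell-surface HLA-DR on HUVEC 24 h after dosing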); settings: primary human endothelial cells (HUVEC); actives raise or lower the signal
How it was run: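 Primary human umbilical vein endothelial cells (3C system) were dosed with compound and cell-surface HLA-DR was quantified by ELISA at 24 h. Activity was fitted bidirectionally against DMSO as negative control and baseline.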

[9] = read-out: Interleukin-8 (IL8), CXCL8 (gene 3576); assay: BSK_3C_IL8: BioMAP Diversity Plus: 3C Assay for Interleukin-8 (IL8) Biomarker Activity (AID 2283020; active = hit-call score of the fitted dose curve at least 0.9, where 1 is the maximum; inactive = score below 0.9); settings: primary human endothelial cells (HUVEC); actives raise or lower the signal
How it was run: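 Human vascular endothelial cells (umbilical vein) in the 3C system; IL-8 level detected by ELISA at 24 h post-dose, with DMSO as baseline.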

[10] = read-out: Monokine induced gamma interferon (MIG), CXCL9 (gene 4283); assay: BSK_3C_MIG: BioMAP Diversity Plus: 3C Assay for Monokine induced gamma interferon (MIG) Biomarker Activity (AID 2283021; active = hit-call score of the fitted dose curve at least 0.9, where 1 is the maximum; inactive = score below 0.9;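 as to AC50: MIG protein level measured by immunoassay in the treated endothelial cultures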); settings: primary human endothelial cells (HUVEC); actives raise or lower the signal
How it was run: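 After 24 h of treatment, human umbilical vein endothelial cultures (3C system) had their MIG biomarker level determined by ELISA, with DMSO serving as negative control.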

Sequence of E-selectin (Homo sapiens) (P16581 whole entry, looked up): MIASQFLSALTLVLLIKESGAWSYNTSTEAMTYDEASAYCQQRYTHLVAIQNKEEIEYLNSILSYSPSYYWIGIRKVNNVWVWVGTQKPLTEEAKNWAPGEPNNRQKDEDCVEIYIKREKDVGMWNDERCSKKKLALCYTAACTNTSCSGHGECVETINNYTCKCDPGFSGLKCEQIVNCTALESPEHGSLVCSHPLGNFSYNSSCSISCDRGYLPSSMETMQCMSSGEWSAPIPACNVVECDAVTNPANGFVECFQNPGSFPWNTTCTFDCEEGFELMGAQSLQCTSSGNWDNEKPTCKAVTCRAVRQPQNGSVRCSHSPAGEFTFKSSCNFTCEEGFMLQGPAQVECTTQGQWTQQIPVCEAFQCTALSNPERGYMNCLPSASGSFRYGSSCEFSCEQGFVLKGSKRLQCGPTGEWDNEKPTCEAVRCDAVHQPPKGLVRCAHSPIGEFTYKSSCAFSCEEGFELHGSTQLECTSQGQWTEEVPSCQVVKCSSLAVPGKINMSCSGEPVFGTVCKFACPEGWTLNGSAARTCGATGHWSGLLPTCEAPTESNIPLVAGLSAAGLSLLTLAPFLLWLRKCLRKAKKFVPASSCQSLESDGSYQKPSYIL
Sequence of Retinoic acid receptor RXR-alpha (Homo sapiens) (P19793 whole entry, looked up, the tested form may be a part): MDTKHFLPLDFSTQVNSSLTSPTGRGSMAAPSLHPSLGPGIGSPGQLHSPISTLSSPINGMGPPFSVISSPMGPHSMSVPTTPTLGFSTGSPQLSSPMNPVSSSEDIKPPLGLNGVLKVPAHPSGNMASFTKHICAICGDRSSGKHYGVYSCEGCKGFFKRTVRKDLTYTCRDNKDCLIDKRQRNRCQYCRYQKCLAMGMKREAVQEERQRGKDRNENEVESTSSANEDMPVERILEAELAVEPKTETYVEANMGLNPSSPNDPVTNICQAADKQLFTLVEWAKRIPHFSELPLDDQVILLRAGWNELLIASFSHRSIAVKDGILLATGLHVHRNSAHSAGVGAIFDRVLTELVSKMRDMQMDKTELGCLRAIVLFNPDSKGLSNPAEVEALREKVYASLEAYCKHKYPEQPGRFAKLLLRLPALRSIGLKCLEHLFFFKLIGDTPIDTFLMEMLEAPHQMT
Sequence of human Retinoid X Receptor beta (RXRb), RXRB (gene 6257) (P28702 whole entry, looked up): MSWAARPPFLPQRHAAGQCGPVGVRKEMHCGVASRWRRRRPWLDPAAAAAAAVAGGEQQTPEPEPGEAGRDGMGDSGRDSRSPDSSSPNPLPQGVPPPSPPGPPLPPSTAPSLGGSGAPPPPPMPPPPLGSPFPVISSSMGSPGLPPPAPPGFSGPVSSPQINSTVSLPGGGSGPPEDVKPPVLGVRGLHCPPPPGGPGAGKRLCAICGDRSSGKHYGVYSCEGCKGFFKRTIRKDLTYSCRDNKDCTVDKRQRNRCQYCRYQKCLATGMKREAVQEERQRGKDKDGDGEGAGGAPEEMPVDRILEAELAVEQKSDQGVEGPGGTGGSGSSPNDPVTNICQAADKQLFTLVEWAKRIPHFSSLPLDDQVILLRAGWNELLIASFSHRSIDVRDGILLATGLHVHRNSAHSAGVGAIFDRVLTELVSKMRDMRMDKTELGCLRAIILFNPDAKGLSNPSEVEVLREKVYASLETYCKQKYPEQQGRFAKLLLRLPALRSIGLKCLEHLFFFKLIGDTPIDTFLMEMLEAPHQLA
Sequence of human Thyroid Receptor alpha (THRa1), THRA (gene 7067) (P10827 whole entry, looked up, the tested form may be a part): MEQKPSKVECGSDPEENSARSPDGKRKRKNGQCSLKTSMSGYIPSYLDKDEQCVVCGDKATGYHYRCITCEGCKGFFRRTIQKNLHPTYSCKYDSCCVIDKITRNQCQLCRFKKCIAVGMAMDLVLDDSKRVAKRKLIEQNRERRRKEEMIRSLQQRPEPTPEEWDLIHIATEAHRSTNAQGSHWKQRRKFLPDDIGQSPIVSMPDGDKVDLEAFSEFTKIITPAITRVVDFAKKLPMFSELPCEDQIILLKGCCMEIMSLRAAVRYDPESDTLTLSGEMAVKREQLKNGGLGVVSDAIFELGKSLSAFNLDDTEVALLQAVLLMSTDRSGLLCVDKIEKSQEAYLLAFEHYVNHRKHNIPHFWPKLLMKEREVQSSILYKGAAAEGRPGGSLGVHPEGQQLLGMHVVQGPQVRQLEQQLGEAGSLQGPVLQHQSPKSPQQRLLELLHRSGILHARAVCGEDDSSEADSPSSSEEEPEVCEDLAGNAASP

Cc1cccc(C)c1NC(=O)CN1CCCC1=O
outcome [1]: inactive

CS(=O)(=O)c1ccc(C(=O)C2C(=O)CCCC2=O)c(Cl)c1COCC(F)(F)F
outcome [1]: inactive

CCCCCCCCCCCCCCC(Br)C(=O)O (centres undefined)
AC50 [1]: 26.7 µM (active) | AC50 [2]: 9.18 µM (active)

BrCC(Br)c1ccccc1 (centres undefined)
outcome [1]: inactive

Cc1cc(Cl)ccc1O
outcome [1]: inactive | AC50 [2]: 100 µM (active)

O=NN1CCCCCCC1
outcome [1]: inactive | outcome [2]: inactive

Cc1cccc(N=Nc2ccc(N(C)C)cc2)c1
outcome [1]: inactive | outcome [2]: inactive

BrCc1ccc(Br)cc1
outcome [1]: inactive

CCOP(=S)(OCC)O/N=C(\C#N)c1ccccc1
outcome [1]: inactive | AC50 [2]: 27.5 µM (active)

COc1nn(C(=O)NS(=O)(=O)c2ccccc2OC(F)(F)F)c(=O)n1C
outcome [1]: inactive

C=C(C)C(=O)OCCCCOC(=O)C(=C)C
outcome [1]: inactive | outcome [2]: inactive

CN(CCCC(O)c1cccnc1)N=O (centres undefined)
outcome [1]: inactive | outcome [2]: inactive

CCCCCCCCCCCCOS(=O)(=O)O
outcome [1]: inactive | AC50 [2]: 33.4 µM (active)

N#CS
outcome [1]: inactive | outcome [2]: inactive

CCOC(=O)OC1=C(c2cc(C)ccc2C)C(=O)NC12CCC(OC)CC2 (centres undefined)
outcome [1]: inactive | outcome [2]: inactive

FC(F)OCC(F)(F)C(F)(F)F
outcome [1]: inactive | outcome [2]: inactive

O=[N+]([O-])c1ccccc1O
outcome [1]: inactive | outcome [2]: inactive

ClCCCCl
outcome [1]: inactive

CC1(C)COP(Oc2ccccc2)OC1
outcome [1]: inactive | outcome [2]: inactive

C=CC(F)(C(F)(F)F)C(F)(F)C(F)(F)F (centres undefined)
outcome [1]: inactive | outcome [2]: inactive

O=S(=O)(F)C(F)(F)C(F)(F)C(F)(F)C(F)(F)F
outcome [1]: inactive

CCCCCCCCBr
outcome [1]: inactive | outcome [2]: inactive

N#Cc1ccc(Cl)cc1
outcome [1]: inactive | outcome [2]: inactive

CCC[N+](CCC)(CCC)CCC
outcome [1]: inactive | outcome [2]: inactive

O=c1[nH]c2ccccc2n1C1CCN(CCCC(c2ccc(F)cc2)c2ccc(F)cc2)CC1
outcome [1]: inactive

Cc1cc(C(F)(C(F)(F)F)C(F)(F)F)ccc1NC(=O)c1cccc(I)c1C(=O)NC(C)(C)CS(C)(=O)=O
outcome [1]: inactive

CC(C)(C)c1ccc(CCOc2ncnc3ccccc23)cc1
outcome [1]: inactive | outcome [2]: inactive

CC(C)CP(=S)(S)CC(C)C
outcome [1]: inactive | outcome [2]: inactive

OC(c1ccc(Cl)cc1)(c1ccc(Cl)cc1)c1cccnc1
outcome [1]: inactive

CCN(N=O)C(N)=O
outcome [1]: inactive

c1ccc2c(c1)Oc1ccccc1O2
outcome [1]: inactive | outcome [2]: inactive

Brc1ccc(Oc2c(Br)cc(Br)cc2Br)c(Br)c1
outcome [1]: inactive | outcome [2]: inactive

CCCSP(=S)(OCC)Oc1ccc(Cl)cc1Cl (centres undefined)
outcome [1]: inactive | AC50 [2]: 27 µM (active)

CCCCCCCCCCBr
outcome [1]: inactive | AC50 [2]: 100 µM (active)

O=C(O)CC(O)(CC(=O)O)C(=O)O
AC50 [1]: 5.06 µM (active) | outcome [1]: inactive | AC50 [2]: 1.11 µM (active) | outcome [2]: inactive

C=CCc1ccccc1O
outcome [1]: inactive | outcome [2]: inactive

CC(C)O.CC(C)O.OCCN(CCO)CCO.OCCN(CCO)CCO.[Ti]
outcome [1]: inactive | outcome [2]: inactive | outcome [3]: inactive | outcome [4]: inactive | outcome [5]: inactive | outcome [6]: inactive | outcome [7]: inactive | outcome [8]: inactive | outcome [9]: inactive | outcome [10]: inactive

CCOP(=S)(OCC)OP(=S)(OCC)OCC
outcome [1]: inactive | AC50 [2]: 50.2 µM (active) | outcome [3]: inactive | AC50 [4]: 32.1 µM (active) | outcome [5]: inactive | AC50 [6]: 26.5 µM (active) | AC50 [8]: 30.4 µM (active) | outcome [9]: inactive | outcome [10]: inactive

Cc1ccccc1OP(=O)(Oc1ccccc1C)Oc1ccccc1C
outcome [1]: inactive | outcome [2]: inactive | outcome [3]: inactive | AC50 [4]: 5.43 µM (active) | AC50 [5]: 10.7 µM (active) | AC50 [6]: 10.2 µM (active) | AC50 [8]: 6.21 µM (active) | AC50 [9]: 5.37 µM (active) | outcome [10]: inactive

CC(C)(C)c1cc([N+](=O)[O-])cc(C(C)(C)C)c1O
AC50 [1]: 26.7 µM (active) | AC50 [2]: 2.54 µM (active) | outcome [3]: inactive | AC50 [4]: 0.549 µM (active) | outcome [5]: inactive | outcome [6]: inactive | outcome [7]: inactive | AC50 [8]: 0.016 µM (active) | outcome [9]: inactive | outcome [10]: inactive

OCCN(CCO)CCO
outcome [1]: inactive | outcome [2]: inactive | outcome [4]: inactive | outcome [5]: inactive | outcome [6]: inactive | outcome [7]: inactive | outcome [8]: inactive | outcome [9]: inactive | outcome [10]: inactive

OCC(c1ccc(Cl)cc1)c1ccc(Cl)cc1
outcome [1]: inactive | outcome [2]: inactive | outcome [3]: inactive

CCOP(=S)(OCC)Oc1ccc(Cl)cc1Cl
outcome [1]: inactive | AC50 [2]: 27.6 µM (active) | outcome [3]: inactive

COP(=S)(OC)Oc1cc(Cl)c(I)cc1Cl
outcome [1]: inactive | AC50 [2]: 38.6 µM (active) | outcome [3]: inactive

Oc1c(Br)cc(Br)cc1Br
outcome [1]: inactive | outcome [2]: inactive | AC50 [3]: 100 µM (active) | AC50 [4]: 27.2 µM (active) | outcome [5]: inactive | AC50 [6]: 32.9 µM (active) | outcome [7]: inactive | AC50 [8]: 34.3 µM (active) | outcome [9]: inactive | outcome [10]: inactive

CCC(C)(C#N)N=NC(C)(C#N)CC (centres undefined)
outcome [1]: inactive | outcome [2]: inactive | outcome [3]: inactive | outcome [4]: inactive | outcome [5]: inactive | outcome [6]: inactive | outcome [7]: inactive | outcome [8]: inactive | outcome [9]: inactive | outcome [10]: inactive

Fc1cccc(Cl)c1CCl
outcome [1]: inactive | outcome [2]: inactive | outcome [3]: inactive

C#CCOC(=O)/C=C(C)/C=C/CC(C)CCCC(C)C (centres undefined)
AC50 [1]: 14.1 µM (active) | AC50 [2]: 3.9 µM (active) | AC50 [4]: 6.38 µM (active) | outcome [5]: inactive | AC50 [6]: 36.8 µM (active) | AC50 [7]: 13.4 µM (active) | AC50 [8]: 28.1 µM (active) | AC50 [9]: 0.0524 µM (active) | outcome [10]: inactive

NC(=O)CCl
outcome [1]: inactive | outcome [2]: inactive | outcome [3]: inactive | outcome [4]: inactive | outcome [5]: inactive | outcome [6]: inactive | outcome [7]: inactive | outcome [8]: inactive | outcome [9]: inactive | outcome [10]: inactive

CC(C=O)Cc1ccc2c(c1)OCO2 (centres undefined)
outcome [1]: inactive | outcome [2]: inactive | outcome [3]: inactive | outcome [4]: inactive | outcome [5]: inactive | outcome [6]: inactive | outcome [8]: inactive | outcome [9]: inactive | outcome [10]: inactive

O=C(O)C1(c2ccc3c(c2)OC[C@H](Cc2ccc(-c4ccccc4)cc2)[C@H]3O)CCCC1
outcome [1]: inactive | outcome [2]: inactive | outcome [3]: inactive | AC50 [4]: 24.9 µM (active) | AC50 [5]: 15.3 µM (active) | AC50 [6]: 23.6 µM (active) | AC50 [8]: 20 µM (active) | AC50 [9]: 29.9 µM (active) | AC50 [10]: 35.7 µM (active)
